Here are results for nine molecules from PubChem BioAssay.

The nature of assay [1]: resazurin metabolic signal in HepG2 cells – cell-based, resazurin fluorescence, 24 h, PK04 Diversity Set, profiling panel (AID 1172). Conditions: HepG2 viability, higher = more signal. For orientation: Alamar Blue is a resazurin reagent that responds to reducing activity.
A short description of assay [2]: budding yeast growth changes without added modifier – OD600, strain BY4716, 24 h, basal condition, primary screen (AID 1173). Conditions: S. cerevisiae BY4716 growth, OD600, 24 h; higher = more signal, called active from +8 up or from −8 down.
Assay [3] is described as follows: viability profiling in MM1S myeloma cells – cell-based, resazurin fluorescence, basal, 24 h, PK04 Diversity Set, profiling panel (AID 1174).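 Further: MM1S multiple myeloma cell line.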 Conditions: higher = more signal, called active from +8 up or from −8 down.
Assay [4] deals with Dihydroorotate dehydrogenase (quinone), mitochondrial (Plasmodium falciparum (isolate 3D7)) (UniProt Q08210). The experiment in a line: inhibition of P. falciparum DHODH – biochemical, C-terminal His tag, absorbance 600 nm, primary screen (AID 1175).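 Further: recombinant parasite enzyme with a five histidine tag at its C terminus.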 Particulars: PfDHODH enzyme, DCIP absorbance 600 nm; higher = more signal, called active from +8 up or from −8 down.
Dihydroorotate dehydrogenase (quinone), mitochondrial (Plasmodium falciparum (isolate 3D7)), sequence (Q08210 whole entry, looked up): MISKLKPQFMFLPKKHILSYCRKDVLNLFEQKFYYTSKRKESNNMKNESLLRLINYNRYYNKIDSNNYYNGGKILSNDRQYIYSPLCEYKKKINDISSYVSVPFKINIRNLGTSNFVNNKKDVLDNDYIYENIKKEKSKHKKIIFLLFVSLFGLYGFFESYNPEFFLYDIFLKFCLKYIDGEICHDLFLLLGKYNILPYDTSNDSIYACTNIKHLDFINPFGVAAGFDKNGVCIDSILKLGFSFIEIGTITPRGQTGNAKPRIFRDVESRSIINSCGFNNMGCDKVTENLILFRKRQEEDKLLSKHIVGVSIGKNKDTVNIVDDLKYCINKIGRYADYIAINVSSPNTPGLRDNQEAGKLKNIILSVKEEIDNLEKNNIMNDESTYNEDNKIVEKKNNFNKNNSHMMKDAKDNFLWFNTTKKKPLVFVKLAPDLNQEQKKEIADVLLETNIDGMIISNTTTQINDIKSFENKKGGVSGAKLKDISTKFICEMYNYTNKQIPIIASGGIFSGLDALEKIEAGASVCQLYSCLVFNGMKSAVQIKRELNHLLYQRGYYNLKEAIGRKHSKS
Assay [5] can be described thus: inhibition of PAO1 biofilm formation – strain PAO1, LB-PBS medium, absorbance 600 nm, primary screen (AID 1176). Particulars: P. aeruginosa PAO1 growth/biofilm, A600, 12 h; higher = more signal.
A short description of assay [6]: growth modulation of vineyard yeast isolate – strain RM11-1a, OD600, basal, 24 h, primary screen (AID 1177).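 Further: cultures grown under basal conditions with no added stressor.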 Particulars: S. cerevisiae RM11-1a growth, OD600, 24 h; higher = more signal, called active from +8 up or from −8 down.
The nature of assay [7]: growth of efflux-deficient E. coli DRC39 – strain DRC39, OD650, 24 h, E. coli filamentation inducers, primary screen (AID 1178).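 Further: growth measured as culture turbidity by optical density at 650 nm.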 Conditions: E. coli DRC39 acrAB, higher = more signal, called active from +8 up or from −8 down.
Assay [8] in a line: growth of efflux-deficient E. coli DRC39 – strain DRC39, OD650, 48 h, E. coli filamentation inducers, primary screen (AID 1179).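 Further: screen aims at cell division blockers that make cells filament.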 Conditions: E. coli DRC39 delta-acrAB growth, higher = more signal, called active from +8 up or from −8 down.
Assay [9] is described as follows: viability profiling in RPMI8226 myeloma cells – cell-based, resazurin fluorescence, basal, 24 h, PK04 Diversity Set, profiling panel (AID 1180).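 Further: RPMI8826 multiple myeloma cell line at 5000 cells per well.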 Conditions: higher = more signal.
Assay [10] addresses E3 ubiquitin-protein ligase XIAP (Homo sapiens) (UniProt P98170). The experiment in a line: small molecules binding XIAP protein – biophysical, small-molecule microarray, fluorescence 635 nm, primary screen (AID 1181).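 Further: score merges 667 nm emission and signal to noise over triplicate slides.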 Conditions: higher = more signal.
For assay [11], the system named is XIP peptide (Xip251-270) binding. The experiment in a line: XIP fragment 251-270 binding compounds – biochemical, small-molecule microarray, fluorescence 635/667 nm, 0.1 µg/mL protein, primary screen (AID 1182). Particulars: fluorescent protein binding, 635 nm, higher = more signal, called active from +8 up or from −8 down.
The test system of a further assay is XIP peptide (Xip251-270). The experiment in a line: compounds binding XIP fragment 251-270 – biochemical, small-molecule microarray, fluorescence 635/667 nm, 0.5 µg/mL protein, primary screen (AID 1183). Particulars: fluorescence 635 nm, higher = more signal.
Assay [12] is described as follows: blood-stage malaria parasite viability loss – strain 3D7, DAPI fluorescence, 100 nL, primary screen (AID 1184).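 Further: parasites grown inside human red blood cells in medium with human serum.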 Conditions: P. falciparum 3D7 growth, 3 d, higher = more signal.
Assay [13] concerns the target Homeobox protein Hox-A13 (Mus musculus) (UniProt Q62424). The experiment in a line: disruptors of Hoxa13 oligonucleotide interaction – biochemical, fluorescence polarization, labeled oligonucleotide, primary screen (AID 1185). Particulars: Hoxa13:DNA binding, 15 min, higher = more signal, called active from +8 up or from −8 down. For orientation: In fluorescence polarisation assays a small probe gives low polarisation when free and higher when bound to something large.

Assay [14] can be described thus: blockers of DNA damage checkpoint Chk1 activation – imaging, HeLa, hydroxyurea, phospho-Chk1 antibody, percent positive cells, primary screen (AID 1186). Particulars: hydroxyurea-induced phospho-Chk1 immunofluorescence imaging, higher = more signal.
Assay [15] can be described thus: blockers of DNA damage checkpoint Chk1 activation – imaging, HeLa, hydroxyurea, phospho-Chk1 nuclear intensity, primary screen (AID 1187). Particulars: hydroxyurea-induced phospho-Chk1 immunofluorescence imaging, higher = more signal.

The source made the active and inactive calls. Unless noted, how the calls were made is not given here.

Homeobox protein Hox-A13 (Mus musculus), sequence (Q62424 whole entry, looked up): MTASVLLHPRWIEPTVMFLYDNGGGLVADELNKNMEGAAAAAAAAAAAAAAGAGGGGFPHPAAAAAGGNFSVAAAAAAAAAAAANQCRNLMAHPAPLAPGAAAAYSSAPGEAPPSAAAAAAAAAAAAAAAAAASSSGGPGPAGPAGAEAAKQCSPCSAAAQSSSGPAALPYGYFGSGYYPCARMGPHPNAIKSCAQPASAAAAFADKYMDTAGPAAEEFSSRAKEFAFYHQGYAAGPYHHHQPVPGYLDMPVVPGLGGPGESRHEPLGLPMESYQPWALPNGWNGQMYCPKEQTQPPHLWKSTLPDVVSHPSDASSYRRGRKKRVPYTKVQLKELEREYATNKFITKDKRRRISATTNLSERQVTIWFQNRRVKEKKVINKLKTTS
E3 ubiquitin-protein ligase XIAP (Homo sapiens), sequence (P98170 whole entry, looked up, the tested form may be a part): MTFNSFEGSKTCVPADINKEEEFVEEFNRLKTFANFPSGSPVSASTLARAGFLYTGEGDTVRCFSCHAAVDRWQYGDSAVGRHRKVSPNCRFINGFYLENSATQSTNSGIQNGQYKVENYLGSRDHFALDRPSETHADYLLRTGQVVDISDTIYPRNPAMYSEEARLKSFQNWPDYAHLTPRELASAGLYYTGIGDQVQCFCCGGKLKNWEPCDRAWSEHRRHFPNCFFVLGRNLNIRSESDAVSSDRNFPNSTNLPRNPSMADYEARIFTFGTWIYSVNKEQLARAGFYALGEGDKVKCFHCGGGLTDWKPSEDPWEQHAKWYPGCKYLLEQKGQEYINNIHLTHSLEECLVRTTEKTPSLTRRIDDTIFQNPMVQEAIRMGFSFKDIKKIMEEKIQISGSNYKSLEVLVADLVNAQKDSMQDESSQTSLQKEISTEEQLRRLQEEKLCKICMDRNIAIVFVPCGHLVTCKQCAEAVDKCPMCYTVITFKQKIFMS

For `CC(C)CNC(=O)[C@@H]1c2ccccc2C(=O)N(Cc2cc(F)cc(C(F)(F)F)c2)[C@H]1c1ccc(CO)cc1`, the z-score in [1] was 0.564; in assay [2] it was -0.874 (inactive); in assay [3], 0.895 (inactive); in assay [5], 0.801 (inactive); in assay [6], -0.604 (inactive); in [7], 1.84 (inactive). For the same molecule, the z-score is 1.42 (inactive) in assay [8]; 1.16 in assay [9]; 0.204 in assay [12]; -3.02 (inactive) in [13]; -0.478 (inactive) in assay [14]; -0.515 (inactive) in [15]. Moreover, the composite z-score in assay [4] is 0.369 (inactive); in assay [10], 0.0651; in assay [11], 1.02 (inactive); in the assay on XIP peptide (Xip251-270), 0.891.

As for `CC(C)NC(=O)[C@@]1(C)c2ccccc2C(=O)N(C(C)C)[C@H]1c1ccc(CO)cc1`, the z-score is -1.1 in assay [1]; -0.106 (inactive) in assay [2]; -0.822 (inactive) in assay [3]; 0.972 (inactive) in assay [5]; -0.553 (inactive) in [6]; 0.0378 (inactive) in assay [7]. Moreover, the z-score is -0.611 (inactive) in assay [8]; -0.43 in assay [9]; -0.568 in assay [12]; -2.26 (inactive) in assay [13]; 0.244 (inactive) in assay [14]; 0.246 (inactive) in assay [15]. Besides, the composite z-score in [4] was 0.127 (inactive); in assay [10] it was 0.0982; in [11], 3.06 (inactive); in the assay with XIP peptide (Xip251-270), 0.884.

Turning to `C=CCOC(=O)[C@@H]1[C@H]2C(=O)O[C@H](c3ccccc3)[C@H](c3ccccc3)N2[C@H](c2ccc(OCCOC(=O)[C@H]3C[C@H]4C(=O)N[C@@H](CCCC[N+](C)(C)C)C(=O)N4[C@H]3c3ccc(O)cc3)cc2)[C@@]12C(=O)Nc1ccc(I)cc12`, the z-score in [1] is -0.792; in assay [2], 1.47 (inactive); in assay [3], -0.706 (inactive); in [5], 2.01 (inactive); in [6], 2.12 (inactive); in [7], -0.877 (inactive). Further, the z-score in [8] was -1.37 (inactive); in assay [9] it was -0.578; in assay [12] it was -1.16; in assay [13] it was -0.103 (inactive); in assay [14], -0.655 (inactive); in assay [15], -0.636 (inactive). Moreover, the composite z-score is -0.353 (inactive) in [4], 0.0623 in assay [10], 0.708 (inactive) in assay [11] and 0.873 with XIP peptide (Xip251-270).

For `O=C(N1CCCCC1)[C@@]1(Cc2ccccc2)COC(c2ccc(OCCCO)cc2)=N1`, the z-score in assay [1] is 0.271; in [2], -5.06 (inactive); in [3], -0.949 (inactive); in assay [5], 0.258 (inactive); in assay [6] it was 2.13 (inactive); in [7], 0.401 (inactive). Also, the z-score in assay [8] is 0.0519 (inactive); in assay [9], 0.482; in [12] it was -1.77; in assay [13], -5.09 (inactive); in assay [14], -0.542 (inactive); in assay [15], -0.344 (inactive). The composite z-score in [4] was -0.447 (inactive); in assay [10], 0.284; in assay [11] it was 1.07 (inactive); with XIP peptide (Xip251-270), 0.819.

Regarding `NC(=O)NCC#Cc1ccc2c(c1)[C@]1(C(=O)N2)[C@H](c2ccc(O)cc2)N2[C@H](c3ccccc3)[C@H](c3ccccc3)OC(=O)[C@H]2[C@@H]1C(=O)Nc1nc2ccccc2s1`, the z-score in assay [1] is 0.971; in [2], 3.54 (inactive); in assay [3], 0.972 (inactive); in [5] it was 4.48 (inactive); in assay [6], 5.85 (inactive); in assay [7] it was 1.04 (inactive). The z-score in [8] was 1.19 (inactive); in assay [9], 0.388; in [12], 0.364; in assay [13] it was 0.608 (inactive); in [14] it was -0.275 (inactive); in assay [15], 0.0338 (inactive). Also, the composite z-score in [4] was -0.579 (inactive); in assay [10], 0.591; in [11] it was 0.541 (inactive); with XIP peptide (Xip251-270) it was 0.453.

For `C=CCOC(=O)[C@@H]1[C@H]2C(=O)O[C@H](c3ccccc3)[C@H](c3ccccc3)N2[C@H](c2ccc(OCCOC(=O)[C@H]3C[C@H]4C(=O)N[C@@H](CCCCNC(C)=O)C(=O)N4[C@H]3c3cccc(OCCO)c3)cc2)[C@@]12C(=O)Nc1ccc(I)cc12`, the z-score was -0.299 in assay [1]; 1.39 (inactive) in assay [2]; -0.565 (inactive) in assay [3]; 4.17 (inactive) in [5]; 2 (inactive) in assay [6]; -0.115 (inactive) in assay [7]. For the same molecule, the z-score was 0.228 (inactive) in assay [8]; -0.354 in [9]; -1.64 in [12]; 1 (inactive) in assay [13]; -0.398 (inactive) in assay [14]; -0.929 (inactive) in assay [15]. Also, the composite z-score is -0.406 (inactive) in assay [4], 0.0073 in [10], 1.09 (inactive) in assay [11] and 0.822 in the assay with XIP peptide (Xip251-270).

Take `C=C(CCCC)/C(=C/C[C@@H](OC(C)=O)c1ccc(CO)o1)c1cc(C(=O)OC)ccc1OC`: the z-score in [1] was -0.345; in [2] it was -1.63 (inactive); in assay [3] it was -0.493 (inactive); in [5], 1.23 (inactive); in assay [6], 0.0168 (inactive); in [7], -0.122 (inactive). Moreover, the z-score in assay [8] is -0.194 (inactive); in assay [9], 0.0716; in assay [12] it was -0.597; in assay [13] it was -4.83 (inactive); in assay [14] it was 0.19 (inactive); in [15] it was 0.471 (inactive). In addition, the composite z-score in assay [4] is -2.63 (inactive); in [10] it was -0.0367; in assay [11], 0.207 (inactive); in the assay with XIP peptide (Xip251-270), 0.778.

As for `COCCOC(=O)N1C(=O)[C@@]2(c3ccccc31)[C@H](C(=O)N1CCN(c3ncccn3)CC1)[C@H]1C(=O)O[C@H](c3ccccc3)[C@H](c3ccccc3)N1[C@@H]2c1ccc(OCCO)cc1`, the z-score is 0.0481 in [1]; 1.89 (inactive) in assay [2]; 0.351 (inactive) in assay [3]; 2 (inactive) in assay [5]; 2.64 (inactive) in assay [6]; 0.0841 (inactive) in assay [7]. Moreover, the z-score in assay [8] is 1.19 (inactive); in assay [9] it was 0.253; in [12], -1.93; in [13], -0.387 (inactive); in [14], 0.065 (inactive); in assay [15], 0.182 (inactive). Besides, the composite z-score in assay [4] is -1.04 (inactive); in assay [10] it was 0.0924; in assay [11], 0.707 (inactive); in the assay with XIP peptide (Xip251-270), 0.791.

Take `C=CC[C@@]12N=C(c3ccc(OCCCO)cc3)O[C@@H]1c1ccccc1N(CCS(=O)(=O)c1ccccc1)C2=O`: the z-score was 0.653 in [1]; 0.0618 (inactive) in assay [2]; -1.97 (inactive) in [3]; -0.251 (inactive) in [5]; 0.379 (inactive) in [6]; 0.907 (inactive) in assay [7]. Besides, the z-score in assay [8] is 1.6 (inactive); in assay [9], -1.07; in assay [12], -2.01; in [13] it was -2.38 (inactive); in [14], -0.641 (inactive); in assay [15], -0.295 (inactive). Moreover, the composite z-score in [4] was 0.0628 (inactive); in [10] it was 0.0303; in assay [11], 2.13 (inactive); with XIP peptide (Xip251-270), 0.767.
